Measurements from PubChem BioAssay AID720597 (Broad Institute, 2013).
Measured potencies and affinities stand elsewhere. Calls of active or inactive are those of the source.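 The calls were made as follows: active = fitted half-maximal dose no more than twice the top valid tested dose, for compounds that lower signal; inconclusive = fit invalid, or curve flat with activity between -70 and -30; inactive = potency past limit, curve flat within ±30, or signal increasing.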

Molecular target: NAD-dependent protein deacylase sirtuin-5, mitochondrial (Homo sapiens) (UniProt Q9NXA8)
Sequence (Q9NXA8 whole entry, looked up): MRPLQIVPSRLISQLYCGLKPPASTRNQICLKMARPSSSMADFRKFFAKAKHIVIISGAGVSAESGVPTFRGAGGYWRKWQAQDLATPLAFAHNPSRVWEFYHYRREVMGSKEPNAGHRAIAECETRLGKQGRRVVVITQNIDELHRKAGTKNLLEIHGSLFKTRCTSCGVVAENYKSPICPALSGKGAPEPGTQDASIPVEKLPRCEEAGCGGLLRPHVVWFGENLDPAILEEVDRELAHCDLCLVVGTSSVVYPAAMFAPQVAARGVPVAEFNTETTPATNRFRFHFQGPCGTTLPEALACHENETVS
Assay: blockers of sirtuin-5 peptide desuccinylation – biochemical, fluorescence imaging, cherry-pick, set 6, dose response (AID 720597);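 also: lower AMC signal can also come from blocking the trypsin step; 0% = median of neutral control wells and -100% = median of positive control wells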
Details: Purified SirT5, succinyl-peptide-AMC/trypsin fluorescence; series mostly up to 15 µM; activity change, negative = inhibition: at the top concentration

Activity change, negative = inhibition, inactive:
Cc1ccc(S(=O)(=O)Nc2ccc3c(c2)C(=O)N([C@@H](C)CO)C[C@@H](C)[C@H](CN(C)Cc2ccc(C(F)(F)F)cc2)OCCCC[C@@H](C)O3)cc1 6.34%
C[C@@H]1CN([C@@H](C)CO)C(=O)c2cc(NC(=O)Nc3cccc4ccccc34)ccc2O[C@@H](C)CCCCO[C@@H]1CN(C)S(=O)(=O)c1ccc(Cl)cc1 7.77%
C[C@@H]1CN([C@H](C)CO)S(=O)(=O)c2ccc(/C=C/c3ccccc3)cc2O[C@H]1CN(C)C(=O)NC1CCCCC1 4.48%
COc1cccc(NC(=O)N2CC(=O)N3[C@H](CO)[C@H](c4ccc(C#CCC5CCCC5)cc4)[C@H]3C2)c1 24.2%
COc1cccc(S(=O)(=O)N(C)C[C@H]2Oc3cc(C4=CCCC4)ccc3S(=O)(=O)N([C@@H](C)CO)C[C@@H]2C)c1 10.5%
COc1ccccc1NC(=O)Nc1ccc2c(c1)C(=O)N(C)C[C@H](OC)[C@H](C)CN[C@@H](C)CO2 -29.5%
C[C@H]1CN([C@@H](C)CO)S(=O)(=O)c2ccc(C#CC3CC3)cc2O[C@H]1CN(C)C(=O)c1ccccn1 0.87%
Cc1noc(C)c1NC(=O)Nc1cccc2c1O[C@H](CN(C)Cc1ccc(Oc3ccccc3)cc1)[C@@H](C)CN([C@H](C)CO)C2=O 4.82%
Cc1noc(C)c1S(=O)(=O)N(C)C[C@H]1Oc2ccc(NC(=O)Cn3cnnn3)cc2CC(=O)N([C@H](C)CO)C[C@H]1C 2.62%
Cc1ccc(S(=O)(=O)N(C)C[C@H]2OCCCC[C@@H](C)Oc3ccc(NS(=O)(=O)c4ccccc4)cc3C(=O)N([C@@H](C)CO)C[C@@H]2C)cc1 -8.6%
